Assay outcomes (PubChem)
TDP1 cell CPT: qHTS for Inhibitors of human tyrosyl-DNA phosphodiesterase 1 (TDP1): qHTS in cells in presence of CPT. 420,000 compounds, 12% hits. AID 686979, 2013. Potency, µM (doses to about 46.2 µM), actives largely listed as inhibitors. chicken DT40 Tdp1-/-;hTDP1 cells + 20 nM CPT, ATP luminescence, 48 h; note: nearly all actives have a fitted effect of over 55% in size
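Cell growth measured by CellTiter-Glo luminescence after a minimum 48 h, 37 C compound exposure with 20 nM CPT in Tdp1-knockout DT40 cells stably expressing hTDP1, seeded 400/well; qHTS titration format.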
TDP1 cell noCPT: qHTS for Inhibitors of human tyrosyl-DNA phosphodiesterase 1 (TDP1): qHTS in cells in absence of CPT | AID 686978, 2013 | Potency, µM (titrated, usually from 46.2 µM), most hits filed as inhibitors | 420,000 compounds, 15% hits | DT40 Tdp1-/- hTDP1 cells, no CPT, ATP luminescence, 48 h; note: nearly all actives have a fitted effect of over 55% in size
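A cellular qHTS used chicken DT40 cells lacking endogenous Tdp1 but carrying stably transfected human TDP1. Compounds were applied without camptothecin, and cell growth kinetics were judged by ATP-dependent luminescence after ≥48 hr.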
ClpP mod: qHTS Assay for Activators of ClpP | AID 651965, 2013 | ATP-dependent Clp protease proteolytic subunit (Bacillus subtilis (strain 168)), P80244 | Potency, µM (titrated, usually from 57.5 µM) | purified B. subtilis ClpP, FRET peptide cleavage, 20 min | 340,000 compounds, 1.9% hits; active = well fitted falling curve with a large enough effect; inconclusive = small, poorly fitted or top-dose-only effect; inactive = no such curve, though single readings can be large or run the other way; note: the source files actives as falling curves though it sought activators and does not explain the sign; nearly all actives have a fitted effect of over 65% in size
Target sequence (P80244 whole entry, looked up): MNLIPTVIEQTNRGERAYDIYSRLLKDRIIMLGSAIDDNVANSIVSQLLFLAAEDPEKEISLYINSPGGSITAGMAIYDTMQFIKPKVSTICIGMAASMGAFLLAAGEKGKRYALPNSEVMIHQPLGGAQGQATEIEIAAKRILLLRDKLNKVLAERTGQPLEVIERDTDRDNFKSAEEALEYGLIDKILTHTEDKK
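Purified B. subtilis ClpP, 10 microg/mL final in Tris/HCl pH8 with KCl, BSA, glycerol and Tween-20, cleaved an Abz/nitrotyrosine-quenched decapeptide. Fluorescence (ex 320, em 430) was read at 0 and 20 min at room temperature. Delta was normalized to 5.8 microM ADEP and DMSO/no-enzyme controls.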
TDP1 inh: qHTS Assay for Inhibitors of Tyrosyl-DNA Phosphodiesterase (TDP1); Tyrosyl-DNA phosphodiesterase 1 (Homo sapiens), Q9NUW8; recombinant TDP1, AlphaScreen DNA substrate cleavage; Potency, µM (titrated, usually from 130 µM), actives largely listed as inhibitors; 350,000 compounds, 0.28% hits; AID 485290, 2010; note: nearly all actives have a fitted effect of over 40% in size
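Compounds were preincubated with Tdp1 (1 nM final) for 15 min at room temperature before substrate (15 nM final) started a 5 min reaction; beads (10 ug/ml final) were then added for 10 min before AlphaScreen detection.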
Each line names hits and unclear results; the compound was inactive in the other large screens; ! = a repeat was not active. Only some compounds are listed: those with a hit (about 17% of all), similar ones and a draw of the others. Unless noted, calls come from the whole dose curve; as a rule, active = well fitted curve in the direction sought with a large enough effect; inconclusive = small, poorly fitted or top-dose-only effect, or another doubt; inactive = no such curve, though single readings can be large; an effect the other way counts as inactive or inconclusive.

Cc1ccc(C)n1-n1c(C)nc2sc(-c3ccccc3)cc2c1=O	TDP1 cell CPT 18.4µM, TDP1 cell noCPT 14.6µM
O=C(Nc1ccc2c(c1)OCO2)c1cc(C2CCCCN2C(=O)c2ccccc2)on1 (configuration not stated)	TDP1 cell CPT 13µM, TDP1 cell noCPT 9.2µM (no result: TDP1 inh)
COc1ccc(CCN2C(=O)CC(NNc3ccc([N+](=O)[O-])cc3)C2=O)cc1OC (configuration not stated)	TDP1 cell CPT 21µM, TDP1 cell noCPT 21µM (no result: ClpP mod)
COc1cc2c(cc1OC)C1=NC(=O)CN1C(SCc1ccccc1)=N2	TDP1 cell CPT 18µM, TDP1 cell noCPT 9.2µM, ClpP mod 22µM
O=C(NC1CCCCC1)C(c1ccncc1)N(C(=O)c1csnn1)c1ccccc1F (configuration not stated)	none (no result: ClpP mod)
CCN(CC)c1ncnc2c1ncn2[C@H]1CN(Cc2ccc(-c3ccccc3)cc2)C[C@@H](CO)O1	TDP1 cell CPT inconclusive, TDP1 cell noCPT 16µM (no result: TDP1 inh)
CCOc1cc(-c2nnc(SCC(=O)NCCCOC)nc2-c2ccc(OC)c(OCC)c2)ccc1OC	TDP1 cell noCPT inconclusive
O=C(CN1C(=O)COc2ccc(S(=O)(=O)Nc3ccccc3)cc21)Nc1cccc(Cl)c1	TDP1 cell CPT 16µM, TDP1 cell noCPT inconclusive
CCOc1ccc2c(c1)n([O-])c1c([n+]2=O)CCCC1	TDP1 cell CPT 13µM, TDP1 cell noCPT inconclusive, ClpP mod inconclusive
Cc1cc(/C=N/NC(=O)c2cccs2)c(C)n1-c1ccccc1	TDP1 cell CPT 16µM, TDP1 cell noCPT 13µM
Cn1c(O)c(N=NC(=O)c2ccco2)c2ccccc21	TDP1 cell noCPT 15µM (no result: ClpP mod)
CCCOc1cccc(C(=O)N(Cc2sccc2C)C2CCS(=O)(=O)C2)c1 (configuration not stated)	TDP1 cell CPT inconclusive, TDP1 cell noCPT 13µM
COc1ccc(OC)c(NC(=O)Nc2ccccc2C)c1	none
Cc1cccc2c1-c1sc(C(=O)NCCCN3CCN(c4ccccc4F)CC3)cc1CO2	TDP1 cell CPT inconclusive, TDP1 cell noCPT 6.5µM
O=C1C(C2=C(O)c3ccccc3C2=O)=Nc2ccccc21	TDP1 cell CPT 10µM, TDP1 cell noCPT 15µM
OC(CN1CCCCC1)Cn1c2ccccc2c2ccccc21 (configuration not stated)	none (no result: TDP1 inh)
CC(C)(C)c1ccccc1OCCCCCn1ccnc1	TDP1 cell CPT inconclusive, TDP1 cell noCPT inconclusive (no result: ClpP mod)
COCCCNC(=O)C1CCCN(c2ncnc3onc(C)c23)C1 (configuration not stated)	TDP1 cell CPT 18µM, TDP1 cell noCPT inconclusive
Cc1ccc(CN2C[C@@H](Sc3nc(C)cc(C)n3)C[C@H]2C(=O)N2CCN(c3ccccc3F)CC2)cc1	TDP1 cell noCPT inconclusive (no result: ClpP mod, TDP1 inh)
CC(C)NC(=O)c1ccc(-c2cccc(C(F)(F)F)c2)o1	ClpP mod inconclusive
O=C1NC(=Nc2ccccc2)S/C1=C/c1cccnc1	none
CCCN(CC(=O)Nc1cc(Cl)ccc1Cl)C(=O)c1ccccc1SCC(=O)N1CCCC1	TDP1 cell CPT inconclusive
CCN(CC)C(=O)Cn1cc(S(=O)(=O)CC(=O)NCc2ccccc2)c2ccccc21	none
Cc1c(Cl)cccc1NC(=O)CN1C(=O)CCn2nc(-c3cccn3C)cc21	none
C[C@@H]1COC(=O)[C@@H](NC(=O)OCC2c3ccccc3-c3ccccc32)C/C=C\C[C@@H](CC(=O)N(CCO)Cc2ccccc2)C(=O)N1	TDP1 cell CPT 1.5µM, TDP1 cell noCPT 2.6µM
CCC(CC)CN1CCN=C1Nc1ccccc1	none
O=C(c1cc(-c2ccc(Br)cc2)n[nH]1)N1CCN(S(=O)(=O)c2ccc(Cl)s2)CC1	TDP1 cell CPT inconclusive, TDP1 cell noCPT inconclusive
COc1ccc(OC)c(-c2ccc(O)c(CN3CCc4c([nH]c5ccccc45)C3)c2)c1	TDP1 cell noCPT inconclusive (no result: ClpP mod, TDP1 inh)
C[C@H]1COC(=O)[C@H](NC(=O)OCC2c3ccccc3-c3ccccc32)C/C=C\C[C@H](CC(=O)N(CCO)Cc2ccccc2)C(=O)N1	TDP1 cell CPT 9.2µM, TDP1 cell noCPT 9.2µM
C[C@H](CO)N1C[C@H](C)[C@@H](CN(C)C(=O)Nc2ccc3c(c2)OCO3)Oc2ccc(NC(=O)Cn3cnnn3)cc2C1=O	none
C=CCn1c(SCC(=O)Nc2ccc3c(c2)OCCO3)nc2cc(C(=O)O)ccc2c1=O	none
COCC1CCN(Cc2cn[nH]c2-c2cc3ccccc3o2)C1 (configuration not stated)	none (no result: ClpP mod)
Cc1ccc(Nc2nc(N)nc(CSC(=S)N3CCN(c4ccccc4)CC3)n2)cc1	TDP1 cell noCPT inconclusive
CC(C)OC(=O)NCCOC(=O)Nc1ccc(Cl)cc1	TDP1 cell CPT 20.6µM, TDP1 cell noCPT 14.6µM
CN(CCOc1ccccc1)C(=O)c1cc([N+](=O)[O-])cc([N+](=O)[O-])c1	TDP1 cell noCPT inconclusive
Cc1cc(NC(=O)c2ccc3c(c2)OCCO3)ccc1NC(=O)c1cc2ccccc2o1	TDP1 cell CPT 5.8µM, TDP1 cell noCPT 4.61µM, ClpP mod inconclusive
CC1(C)CC(=O)C=C(C(=O)NC2CCCc3c2cnn3-c2cc(F)cc(F)c2)O1 (configuration not stated)	TDP1 cell CPT inconclusive, TDP1 cell noCPT inconclusive
Cc1ccc2c(c1)C(=O)C(=O)N2CCOc1ccccc1	TDP1 cell CPT 0.58µM, TDP1 cell noCPT 0.73µM (no result: ClpP mod)
CC(C)(C)c1ccc(C(=O)N/N=C/c2ccccn2)cc1	TDP1 cell CPT 9.2µM, TDP1 cell noCPT 5.8µM (no result: TDP1 inh)
S=c1[nH]nc(SCc2ccccc2)c2[nH]cnc12	TDP1 cell CPT inconclusive, TDP1 cell noCPT 4.6µM (no result: ClpP mod, TDP1 inh)
O=C1c2ccccc2C(=O)N1CCCCCCc1ccccc1	TDP1 inh 35µM
CC(=O)Nc1ccc(-c2csc(NNC(=O)c3ccccc3)n2)cc1	TDP1 cell CPT 12µM, TDP1 cell noCPT 1.3µM
COCc1cc(C)nc(OCC(=O)N/N=C/c2ccccc2)c1C#N	none (no result: ClpP mod)
CCNC(=O)c1cc2c(c(-c3cccc(-c4cccc(C(=O)N(C)C)c4)c3)n1)[C@H](CCO)N(S(=O)C(C)(C)C)C2 (some centres not stated)	TDP1 cell noCPT inconclusive (no result: TDP1 inh)
CCOc1ccc(NC(=O)CSc2cn(CC(=O)N3CCOCC3)c3ccccc23)cc1	TDP1 cell CPT inconclusive
Cc1ccc(NC(=O)[C@H](CSCc2ccccc2)N2Cc3ccccc3C2=O)cc1	TDP1 cell noCPT inconclusive
O=C(CNC(=O)c1cccnc1)c1ccc(F)cc1	none (no result: TDP1 inh)
CCCCNC(=S)N1CCN(CC)CC1	none (no result: ClpP mod, TDP1 inh)
O=C(CCNC(=O)c1ccccc1Cl)Nc1nnc(C2CC2)s1	none (no result: ClpP mod)
CC1=C(C(=O)OC(C)C)C(c2cccc(F)c2)n2ncnc2N1 (configuration not stated)	TDP1 cell CPT 14.6µM, TDP1 cell noCPT 16.4µM
